Potency and affinity values are given separately. Calls of active or inactive are those of the source. Entries that show only a call come without a potency. How the calls were made is not given here.

This experiment in a line: THP-1 cell cytotoxicity, cytotoxicity control, set 4 (AID 504911). The conditions noted are these: THP-1 cytotoxicity; series mostly up to 100 µM.
In the case of `CN1CCC(NC(=O)CSc2nc3ccccc3c(=O)[nH]2)CC1`, the compound was called inactive.

Turning to `Cc1ccc(NC(=O)CSc2nc3ccccc3c(=O)[nH]2)cc1Cl`, the call was inactive.

For the compound `Cn1c(SCC(=O)NC2CCCCC2)nc2ccccc2c1=O`, the result was inactive.

As for `CC1CCN(C(=O)CSc2nc3ccccc3c(=O)[nH]2)CC1`, the compound was called inactive.

Regarding `Cc1nc(SCC(=O)NC2CCCCC2)[nH]c(=O)c1C`, the call was inactive.

Take `CCOC1OC(=O)C(Cl)=C1Nc1ccccc1C` (configuration not stated): the compound was classed as inactive.

On to `CN[C@@H]1[C@H](O[C@H]2[C@H](O[C@H]3[C@H](O)[C@@H](O)[C@H](N=C(N)N)[C@@H](O)[C@@H]3N=C(N)N)O[C@@H](C)[C@]2(O)C=O)O[C@@H](CO)[C@H](O)[C@H]1O`, for which the result was inactive.

As for `COC(=O)c1ccc(CNc2c(N3CCCC3)c(=O)c2=O)cc1`, the compound was classed as inactive.

Regarding `Cc1cc(=O)[nH]c(SCC(=O)NC2CCCCC2)n1`, the compound was classed as inactive.

Turning to `Cc1c[nH]c(=S)[nH]c1=O`, the call was inactive.

As for `Cc1cc(=O)[nH]c(=S)[nH]1`, the compound was classed as inactive.

With `Cc1cnc(SCC(=O)NC2CCCCC2)[nH]c1=O`, the compound was classed as inactive.

On to `CCOC(=O)CSc1nc(C)c(C)c(=O)[nH]1`, for which the call was inactive.

For `NNC(=O)c1ccncc1`, the call was inactive.

For `CCC(Sc1nc2c(c(=O)[nH]1)CCC2)C(=O)Nc1cccc(OC)c1` (configuration not stated), the outcome was inactive.

Regarding `CCC(Sc1nc2ccccc2c(=O)[nH]1)C(=O)NC1CCCCC1` (configuration not stated), the compound was called inactive.

On to `NC[C@H]1O[C@H](O[C@H]2[C@H](O)[C@@H](O[C@H]3O[C@H](CO)[C@@H](O)[C@H](N)[C@H]3O)[C@H](N)C[C@@H]2N)[C@H](O)[C@@H](O)[C@@H]1O`, for which the call was inactive.

Consider `CN(C)C(=O)CSc1nc2ccccc2c(=O)[nH]1`, for which the call was inactive.

With `NC(=O)CSc1nc2ccccc2c(=O)[nH]1`, the compound was called inactive.

In the case of `CCC(Sc1nc2ccccc2c(=O)[nH]1)C(=O)Nc1cccc(OC)c1` (configuration not stated), the outcome was inactive.

For `Nc1cc(=O)[nH]c(SCC(=O)NC2CCCCC2)n1`, the call was inactive.

Take `CC[C@@H](CO)NCCN[C@@H](CC)CO`: the call was inactive.

With `Cc1ccc(NC(=O)COC(=O)CCc2c[nH]c3ccccc23)cc1[N+](=O)[O-]`, the result was inactive.

In the case of `O=C(CSc1nc2ccccc2c(=O)[nH]1)NC1CCCCC1`, the outcome was inactive.

Turning to `COc1ccc(NC(=O)CSc2nc3ccccc3c(=O)[nH]2)cc1`, the result was inactive.

On to `Cc1[nH]c(=S)[nH]c(=O)c1C`, for which the call was inactive.

Take `Cc1nc(SCC(=O)NCCC(C)C)[nH]c(=O)c1C`: the compound was called inactive.

Take `Cc1nc(SCC(=O)NC2CCCC2)[nH]c(=O)c1C`: the call was inactive.

In the case of `CC(C)CCNC(=O)CSc1nc2c(c(=O)[nH]1)CCC2`, the compound was classed as inactive.

Take `O=c1[nH]c(=S)[nH]c2ccccc12`: the call was inactive.

Regarding `COc1c(N2CCNC(C)C2)c(F)cc2c(=O)c(C(=O)O)cn(C3CC3)c12` (configuration not stated), the compound was called inactive.

Turning to `Cc1nc(SCC(N)=O)[nH]c(=O)c1C`, the outcome was inactive.

The record behind these values is PubChem BioAssay AID504911 (Southern Research Specialized Biocontainment Screening …, 2011).
